Data as given in PubChem BioAssay AID2552 (National Center for Advancing Translational Sciences (NCATS), 2010).
Active and inactive are the calls of the source. No rule for the calls is given here.

What follows are compounds tested against Thyroid hormone receptor beta (Homo sapiens) (UniProt P10828) (assay: Irreversible Binding Assay for Inhibitors of the Interaction of Thyroid Hormone Receptor and Steroid Receptor Coregulator 2). Details: TRb LBD-SRC2 peptide FP after dialysis, at 100 µM.
Description: NIH Molecular Libraries Probe Production Network [MLPCN] NIH Chemical Genomics Center [NCGC] MLPCN Grant: DK058080 Assay Provider: R. Kip Guy, St. Jude Children's Research Hospital NCGC Assay Overview: Thyroid receptor (TR) regulates many homeostatic processes including basal metabolism, cardiovascular function, body weight, and lipid trafficking. TR modulators are potential therapeutics for obesity and hyperlipidemias but current thyroid analogs have undesirable side effects, particularly cardiac stimulation. To identify whether inhibitors irreversibly block the interaction of TR with the steroid receptor coregulator 2 (SRC2), a fluorescence polarization assay was used (Arnold et al., 2006). […]
NCGC Assay Protocol Summary: One milliliter TRb (1 uM) was incubated with DMSO (4 %), SRC2-2 peptide (100 uM) or compound (100 uM) for 3 hr in assay buffer (20 mM Tris hydrochloride, pH 7.4, 100mM NaCl, 10% glycerol, 1mM EDTA, 0.01% NP-40, 1mM DTT, 1uM T3 and 4% DMSO). […] The protein samples were concentrated using a 10K spin filter column (Amicon Ultra, Millipore) and then quantified by Bradford analysis. For each sample, 20 uL assay buffer containing 2 uM TRb and 40 nM SRC2 Texas Red probe was incubated in a 384 well plate for 3 hr at ambient temperature and read by an Envision (Perkin Elmer) to detect fluorescence polarization of SRC2-2 Texas Red (555 nm excitation and 632 nm emission). […]

Sequence of Thyroid hormone receptor beta (Homo sapiens) (P10828 whole entry, looked up, the tested form may be a part): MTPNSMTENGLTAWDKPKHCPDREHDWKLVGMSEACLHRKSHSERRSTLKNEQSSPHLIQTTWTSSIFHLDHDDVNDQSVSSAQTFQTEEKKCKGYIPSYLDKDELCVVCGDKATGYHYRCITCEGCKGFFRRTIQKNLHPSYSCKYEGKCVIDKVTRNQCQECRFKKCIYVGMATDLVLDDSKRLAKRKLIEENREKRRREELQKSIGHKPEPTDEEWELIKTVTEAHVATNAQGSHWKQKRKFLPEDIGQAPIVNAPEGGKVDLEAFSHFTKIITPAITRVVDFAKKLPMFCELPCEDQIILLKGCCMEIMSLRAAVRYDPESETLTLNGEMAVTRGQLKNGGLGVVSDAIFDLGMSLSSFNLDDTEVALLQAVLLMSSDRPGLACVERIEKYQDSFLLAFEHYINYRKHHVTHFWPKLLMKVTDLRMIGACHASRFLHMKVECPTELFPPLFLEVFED

Row | Compound | activity change, negative = inhibition
1 | CC1(C)C2CCC1(C)C(NC(=O)COC(=O)c1ccc(S(C)(=O)=O)c([N+](=O)[O-])c1)C2 (stereo unspecified) | -96% (active)
